Among the test systems are NCI-H23 lung; NCI-H226 lung; NCI-H460 lung; HOP-92 NSCLC; NCI-H522 lung; A549/ATCC NSCLC; 786-0 renal; COLO 205 colon.
Common to all, as to test: NCI-60 one-dose screen, 48 h (100 = growth as untreated, 0 = no growth, -100 = all killed)
Details in all cases: 10 µM

Structures are written as SMILES. Compounds without any hit were thinned out: in the full panel of roughly 83,000, 20% have a hit.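 Method: cells in 96-well plates; compound added at one concentration; 48 h incubation; percent growth measured; values under 10 scored active.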 A number with no mark means an inactive call. The source made the active and inactive calls.

Turning to `COc1ccc(-c2nn(-c3cccc(Cl)c3)cc2/C=C2\NC(=S)N(c3ccc(Cl)cc3)C2=O)cc1`, the growth in the experiment on NCI-H23 lung is -7.88% (active); with NCI-H226 lung, -42.5% (active); in the experiment on NCI-H460 lung, 11%; in the experiment on HOP-92 NSCLC, 29.3%; in the experiment on NCI-H522 lung, -37.7% (active); in the experiment with A549/ATCC NSCLC, 18.8%. Also, the values for the growth in the experiment on 786-0 renal and with COLO 205 colon were 46.6% and 36.9%, respectively.

In the case of `COc1ccc(-c2nn(-c3cccc(Cl)c3)cc2-c2c(C#N)c(N)n(N)c(=O)c2C#N)cc1`, the growth is 66.9% with NCI-H23 lung; 66.5% in the experiment on NCI-H226 lung; 72.2% in the experiment with NCI-H460 lung; 53.8% with HOP-92 NSCLC; -46% (active) in the experiment on NCI-H522 lung; 66.2% in the experiment on A549/ATCC NSCLC. The growth was 84.2% with 786-0 renal and 85.3% in the experiment on COLO 205 colon.

Consider `COC(=O)C1OC1c1cc([N+](=O)[O-])ccc1OC` (stereo not given), for which the growth in the experiment with NCI-H23 lung was 93%; in the experiment on NCI-H226 lung it was 100%; in the experiment on NCI-H460 lung, 109%; with HOP-92 NSCLC it was 106%; in the experiment with NCI-H522 lung, 110%; in the experiment on A549/ATCC NSCLC, 103%. In addition, the growth in the experiment with 786-0 renal is 104%; in the experiment with COLO 205 colon, 111%.

For `C#C[C@]1(O)CCC2C3CCc4cc(OC5CCCC5)ccc4C3CC[C@@]21C` (stereo not given in full), the growth is 76.6% with NCI-H23 lung; 91.6% with NCI-H226 lung; 49.8% with NCI-H460 lung; 99.6% in the experiment on HOP-92 NSCLC; 65.9% in the experiment on A549/ATCC NSCLC; 73.5% in the experiment with 786-0 renal. Further, the growth in the experiment on COLO 205 colon was 49.3%.

Consider `C[C@@H](O)[C@H]1C(=O)N2C(C(=O)O)=C(SCCN=CN)C[C@H]12`, for which the growth in the experiment with NCI-H23 lung was -1.59% (active); in the experiment with NCI-H226 lung it was -34.7% (active); in the experiment with NCI-H460 lung, 1.59% (active); in the experiment with HOP-92 NSCLC, -8.43% (active); in the experiment with A549/ATCC NSCLC, -14.9% (active); in the experiment with 786-0 renal, 8.8% (active). Moreover, the growth in the experiment on COLO 205 colon was -25.8% (active).

For `CCOC(=O)CN(c1sc(C)c(C)c1C(=O)OCC)S(=O)(=O)c1ccc(C)cc1`, the growth in the experiment with NCI-H23 lung was 94.3%; in the experiment on NCI-H226 lung, 77.2%; with NCI-H460 lung, 98%; in the experiment on HOP-92 NSCLC, 85.2%; in the experiment with NCI-H522 lung it was 108%; with A549/ATCC NSCLC it was 91.6%. Also, the values for the growth in the experiment on 786-0 renal and in the experiment with COLO 205 colon were 92.8% and 108%, respectively.

`O=C1c2ccccc2C(=O)c2c1ccc(C(Br)Br)c2Cl`: the growth in the experiment on NCI-H23 lung was 8.26% (active); in the experiment with NCI-H226 lung it was 80.4%; in the experiment on NCI-H460 lung, 78%; with HOP-92 NSCLC it was 42.7%; in the experiment on NCI-H522 lung, -72.9% (active); with A549/ATCC NSCLC, 88.3%. Besides, the values for the growth with 786-0 renal and in the experiment on COLO 205 colon were -78.9% (active) and -33.4% (active), respectively.

As to `O=C(O)Cc1ccc(O)c(O)c1`, the growth in the experiment with NCI-H23 lung is 103%; with NCI-H226 lung, 98.2%; with NCI-H460 lung, 100%; in the experiment on HOP-92 NSCLC, 109%; in the experiment on NCI-H522 lung it was 106%; in the experiment with A549/ATCC NSCLC, 102%. Further, the growth in the experiment with 786-0 renal was 105%; in the experiment on COLO 205 colon, 103%.

For `COc1ccc2nc(Cl)c(Cn3nnc(Cc4ccccc4)n3)cc2c1`, the growth with NCI-H23 lung was 32.5%; in the experiment on NCI-H226 lung, 39%; in the experiment with NCI-H460 lung, 40%; with NCI-H522 lung it was 38%; in the experiment with A549/ATCC NSCLC it was 31.5%; with 786-0 renal, 47.5%. In addition, in the experiment with COLO 205 colon, the growth was 24.9%.

In the case of `CCn1c(SC/C(=N/O)c2ccccc2)nnc1-c1ccccc1`, the growth in the experiment with NCI-H23 lung was 103%; with NCI-H226 lung it was 108%; in the experiment on NCI-H460 lung, 102%; with HOP-92 NSCLC, 62.5%; in the experiment with A549/ATCC NSCLC, 101%; with 786-0 renal it was 105%. Also, the growth in the experiment on COLO 205 colon is 115%.

`COc1ccc(Cc2cnc(N)nc2N)cc1OC`: the growth is 96.8% in the experiment on NCI-H23 lung; 99.1% in the experiment with NCI-H226 lung; 105% with NCI-H460 lung; 90.1% in the experiment on HOP-92 NSCLC; 101% with A549/ATCC NSCLC; 109% in the experiment with 786-0 renal. The growth with COLO 205 colon was 108%.

As for `CCCCCOC(=O)Nc1nc(=O)n(C2O[C@H](C)[C@@H](O)[C@H]2O)cc1F` (stereo not given in full), the growth in the experiment with NCI-H23 lung is 95.3%; in the experiment with NCI-H226 lung, 97.7%; in the experiment with NCI-H460 lung, 102%; in the experiment on HOP-92 NSCLC it was 92.4%; in the experiment on A549/ATCC NSCLC, 98%; in the experiment with 786-0 renal, 106%. In addition, the growth in the experiment on COLO 205 colon is 106%.

On to `O=C(CCCCNC(=O)c1nc(-c2ccccc2)n(-c2ccccc2)n1)NO`, for which the growth in the experiment on NCI-H23 lung was 87%; in the experiment with NCI-H226 lung, 83.9%; in the experiment with NCI-H460 lung, 78.1%; with NCI-H522 lung, 27.7%; in the experiment with A549/ATCC NSCLC, 84.2%; with 786-0 renal, 92%. Moreover, in the experiment on COLO 205 colon, the growth is 84.9%.

Turning to `CN1CCN(c2cc3c(cc2F)c(=O)c(C(=O)O)cn3-c2ccc(F)cc2)CC1`, the growth in the experiment on NCI-H23 lung was 95.8%; in the experiment with NCI-H226 lung, 100%; in the experiment on NCI-H460 lung, 98.5%; in the experiment with HOP-92 NSCLC it was 118%; in the experiment with A549/ATCC NSCLC it was 102%; in the experiment on 786-0 renal it was 97.6%. Further, the growth in the experiment on COLO 205 colon is 107%.

In the case of `COc1ccc(C(=O)CSc2nc(-c3cc(OC)ccc3OC)cc(-c3ccc(OC)cc3)c2C#N)cc1`, the growth with NCI-H23 lung is 91.6%; in the experiment on NCI-H226 lung, 88.4%; in the experiment with NCI-H460 lung, 127%; in the experiment on NCI-H522 lung it was 81.6%; in the experiment with A549/ATCC NSCLC, 78.6%; in the experiment on 786-0 renal, 94.4%. Moreover, in the experiment on COLO 205 colon, the growth was 98.8%.

With `O=C(CCCCCCC(=O)Nc1ccccc1)NO`, the growth is 3.33% (active) in the experiment on NCI-H23 lung; 48.9% with NCI-H226 lung; 16.3% in the experiment on NCI-H460 lung; -10.4% (active) in the experiment on HOP-92 NSCLC; 7.25% (active) in the experiment on A549/ATCC NSCLC; 23.2% with 786-0 renal. Moreover, the growth in the experiment with COLO 205 colon was -62.8% (active).

`CC1/C=C/C=C/C=C/C=C/C=C/C=C/C=C/C(O[C@@H]2O[C@H](C)[C@H](O)[C@@H](O)[C@@H]2N)CC(O)C(C(=O)O)C(O)CC(=O)CC(O)CC(O)CC(O)CC(=O)CCCC(=O)CC(=O)OC1C(C)CC(C)C(O)CC(=O)c1ccc(N)cc1` (stereo not given in full): the growth is -96.5% (active) in the experiment on NCI-H23 lung; -93% (active) in the experiment on NCI-H226 lung; -81.8% (active) in the experiment on NCI-H460 lung; -88.2% (active) with HOP-92 NSCLC; -100% (active) with A549/ATCC NSCLC; -94% (active) in the experiment with 786-0 renal. Moreover, the growth with COLO 205 colon was -83.2% (active).

(Values after PubChem BioAssay (NCI).)
